Inconclusive results are not listed. A number with no mark means an inactive call. Calls of active or inactive are those of the source. Calls come from the whole dose curve; as a rule, active = well fitted cell-killing curve with a large enough effect; inconclusive = small, poorly fitted or top-dose-only effect; inactive = flat fitted curve, though single readings scatter.
Potency is the fitted concentration of half-maximal effect.

A short description of the experiment: qHTS of pediatric cancer cell lines to identify multiple opportunities for drug repurposing: Primary screen for RD cells (AID 1347104). Note: nearly all actives have a fitted effect of over 55% in size. The settings on record: RD rhabdomyosarcoma viability, CellTiter-Glo luminescence, 48 h; series mostly up to 46 µM; activity change, negative = cytotoxic: at the top concentration. An excerpt: Drug repurposing or repositioning has been offered as a strategy for drug development in oncology programs. This approach has special potential for childhood cancers and other rare or orphan diseases, where the expected return on new drug development has been a disincentive to pharmaceuticals. […] In this project we exploit the poly-pharmacology of drugs to discover new indications via phenotypic screening of a panel of 19 well-characterized cell lines derived from solid tumors seen in children and adolescents. The goal is to identify approved drugs with previously unrecognized anticancer properties that has the potential to reveal new mechanisms and biological processes involved in carcinogenesis or drug resistance. We employed a titration-based paradigm (quantitative high-throughput screening or qHTS), where all compounds were tested at multiple concentrations for their effect on cell viability. Concentration-response curves (CRCs) were derived directly from the primary screen, and both potency and efficacy values were used to identify compounds with robust bioactivity profiles. We screened the NIH Chemical Genomics Center (NCGC) Pharmaceutical Collection (NPC) and Mechanism Interrogation Plate (MIPE) small molecule collections of approved and investigational compounds against these cell lines; and measured metabolically active cells after 48 hours of compound treatment as a proxy for cell viability. […] Assay Submitter: Nathalia J. Martinez, National Center for Advancing Translational Sciences, National Institutes of Health, Rockville, MD, USA; email: natalia.martinez@nih.gov Shen, M et al. Quantitative high-throughput phenotypic screening of pediatric cancer cell lines identifies multiple opportunities for drug repurposing. Oncotarget 2017 Dec 19;9(4):4758-4772. PMID 29435139.
The cells were obtained from University of North Carolina (UNC), Pediatric Preclinical Testing Program (PPT), and Coriell Institute (CI). qHTS cell viability assay: Cells were assayed in growth media at a density of 500-1,000 cells/well. Five microliters of cells were dispensed into 1,536-well, white, solid-bottom, TC-treated plates (Greiner Bio One) using a multidrop dispenser and incubated at 37 degrees C, 5% CO2, under a humidified atmosphere for 5 hours. Twenty-three nanoliters of compounds and controls (neutral control DMSO or positive control bortezomib at final concentration of 2.3 µM) were subsequently transferred by Kalypsys pintool. For primary screens, the MIPE collection was tested at 11-point dilutions (final concentrations range from 0.78 nM to 46 µM) and the NPC collection at 8-point dilutions (final concentrations range from 0.59 nM to 46 µM). Compounds tested in follow-up screens were assayed at 11-point dilutions. Cells were incubated for 48 hours, followed by addition of 3 µL of CellTiter-Glo (Promega). After a 15 min incubation at room temperature, samples were analyzed for luminescence intensity using a ViewLux High-throughput CCD imager equipped with clear filters.
For orientation: In qHTS, concentration-response curves come from the screen itself.
Regarding `C[C@@H]1O[C@@H](O[C@H]2CC[C@@]3(C)[C@H](CC[C@@H]4[C@H]3C[C@@H](O)[C@]3(C)[C@@H](C5=CC(=O)OC5)CC[C@]43O)C2)C[C@H](O)[C@@H]1O[C@H]1C[C@H](O)[C@H](O[C@H]2C[C@H](O)[C@@H](O)[C@@H](C)O2)[C@H](C)O1` (stereo in doubt), the Potency is 0.121 µM (active).

Consider `CCNC(=O)c1noc(-c2cc(C(C)C)c(O)cc2O)c1-c1ccc(CN2CCOCC2)cc1`, for which the Potency is 0.235 µM (active).

For the compound `CC1(C)CC(=O)c2c(C(F)(F)F)nn(-c3ccc(C(N)=O)c(NC4CCC(O)CC4)c3)c2C1` (stereo not given), the Potency is 0.0743 µM (active).

On to `NCC1CCC(C(=O)O)CC1` (stereo not given), for which the “activity change, negative = cytotoxic” value was -0.115%.

For the compound `CC1=C[C@@H]2[C@@H]([C@@H](O)C[C@@]3(C)[C@H]2C[C@@H](C)[C@]3(O)C(=O)CO)[C@@]2(C)Cc3cnn(-c4ccccc4)c3C=C12`, the Potency is 29.6 µM (active).

Turning to `CCC(C)SSc1ncc[nH]1` (stereo not given), the Potency was 26.4 µM (active).

With `COc1nccc(-c2c(-c3ccc(F)cc3)ncn2C2CCC(O)CC2)n1` (stereo not given), the “activity change, negative = cytotoxic” value is -1.02%.

On to `CCCCC(F)(F)[C@@]1(O)CC[C@H]2[C@H](CC(=O)[C@@H]2CCCCCCC(=O)O)O1`, for which the “activity change, negative = cytotoxic” value was 1.29%.

On to `COc1ccc(-c2ccc3ncc4c(c3c2)n(-c2ccc(N3CCNCC3)c(C(F)(F)F)c2)c(=O)n4C)cn1`, for which the Potency is 0.743 µM (active).

As for `CN1[C@H]2CC[C@H]1CC(OC(=O)c1c[nH]c3ccccc13)C2` (stereo not given in full), the “activity change, negative = cytotoxic” value was -18.3%.

Consider `C[C@H]1COC2=C1C(=O)C(=O)c1c2ccc2c1CCCC2(C)C`, for which the “activity change, negative = cytotoxic” value is -6.2%.

For the compound `CC(=O)OCC(=O)[C@@]1(O)CC[C@H]2[C@@H]3CCC4=CC(=O)C=C[C@]4(C)[C@@H]3[C@@H](O)C[C@@]21C`, the “activity change, negative = cytotoxic” value is -7.66%.

As for `Nc1[nH]nc2nnc(-c3c(-c4ccccc4)nn4ccccc34)cc12`, the Potency is 11.8 µM (active).

As for `Cc1ccc2c(=O)c3cccc(CC(=O)O)c3oc2c1C`, the Potency was 29.6 µM (active).

As to `O=C1Nc2ccc(I)cc2C1=Cc1cc(Br)c(O)c(Br)c1`, the “activity change, negative = cytotoxic” value was -22.8%.

On to `CCOC(=O)N1CCN([N+]([O-])=NOc2cc(ON=[N+]([O-])N3CCN(C(=O)OCC)CC3)c([N+](=O)[O-])cc2[N+](=O)[O-])CC1`, for which the “activity change, negative = cytotoxic” value was 7.07%.

In the case of `FC(F)(F)c1ccc(C=Cc2nc(COc3ccc(CCCCn4ccnn4)cc3)co2)cc1`, the Potency is 0.0118 µM (active).

Turning to `O=C(O)C1=NC(C(=O)O)CC(C=CN2c3cc(O)c(OC4OC(CO)C(O)C(O)C4O)cc3CC2C(=O)O)=C1` (stereo not given), the “activity change, negative = cytotoxic” value is 4.84%.

Turning to `CC(NCCc1ccc(O)cc1)C(O)c1ccc(O)cc1` (stereo not given), the “activity change, negative = cytotoxic” value was 5.81%.

Take `Cn1c(=O)c(Oc2ccc(F)cc2F)cc2cnc(NC3CCOCC3)nc21`: the “activity change, negative = cytotoxic” value was -18.9%.

As for `COc1cc(CNC(=O)CCCCC=CC(C)C)ccc1O`, the “activity change, negative = cytotoxic” value is -6.25%.

Regarding `C[C@@H]1CCO[C@H]2Cn3cc(C(=O)NCc4ccc(F)cc4F)c(=O)c(O)c3C(=O)N12`, the “activity change, negative = cytotoxic” value was -1.16%.

As for `O=C(CC12CC3CC(CC(C3)C1)C2)Nc1cccc2nc(NCCNCCO)ccc12`, the Potency was 33.2 µM (active).

`O=C(O)C1=CC(O)C(O)[C@H](O)C1` (stereo not given in full): the “activity change, negative = cytotoxic” value was 5.47%.

Regarding `CN(C)CCOc1cc(-c2cn[nH]c2)ccc1NC(=O)C1COc2ccccc2O1` (stereo not given), the “activity change, negative = cytotoxic” value was -20.2%.

Take `C[C@@]1(c2cc(-c3cncnc3)c(F)cc2F)CCSC(N)=N1`: the Potency was 2.09 µM (active).

On to `CC(C)c1c(C(=O)Nc2ccccc2)c(-c2ccccc2)c(-c2ccc(F)cc2)n1CC[C@H](O)C[C@@H](O)CC(=O)O`, for which the “activity change, negative = cytotoxic” value is -26.4%.

Turning to `NC(=O)c1ccc(N(C(N)=O)c2c(F)cccc2F)nc1-c1ccc(F)cc1F`, the “activity change, negative = cytotoxic” value is -20.4%.

Consider `CC(=O)O[C@]1(C(C)=O)CC[C@H]2[C@@H]3C=C(Cl)C4=CC(=O)[C@@H]5C[C@H]5[C@]4(C)[C@@H]3CC[C@@]21C`, for which the Potency was 18.7 µM (active).

For the compound `COc1ccnc(CS(=O)c2nc3ccc(OC(F)F)cc3[nH]2)c1OC` (stereo not given), the Potency entry is “inactive”.

For `CCOC(=O)[C@H](CCc1ccccc1)N[C@@H](C)C(=O)N1CCCC1C(=O)O` (stereo not given in full), the “activity change, negative = cytotoxic” value was -15.5%.

In the case of `O[C@@H](COc1cccc2ncccc12)CN1CCN(C2c3ccccc3[C@@H]3[C@H](c4ccccc42)C3(F)F)CC1` (stereo not given in full), the Potency was 18.7 µM (active).

For the compound `CC[C@H](C=C[C@@H](C)[C@H]1CC[C@H]2[C@@H]3CC=C4C[C@@H](O)CC[C@]4(C)[C@@H]3CC[C@]12C)C(C)C`, the “activity change, negative = cytotoxic” value was -7.4% [at 16.1 µM].

Turning to `O=C(Nc1ncc(SCCN2CCCC2)s1)[C@]1(c2ccc(S(=O)(=O)C3CC3)cc2)C[C@@H]1C1CCCCC1`, the Potency is 14.8 µM (active).

Take `CCC=CC[C@H]1C(=O)CC[C@@H]1CC(=O)OC`: the “activity change, negative = cytotoxic” value was 7.89%.

With `CCCC1OC2C[C@@H]3[C@H]4CCC5=CC(=O)C=C[C@]5(C)[C@H]4C(O)C[C@]3(C)[C@]2(C(=O)CO)O1` (stereo not given in full), the “activity change, negative = cytotoxic” value is -17.8%.

For `O=C(CO)N1CCC(c2[nH]nc(-c3ccc(Cl)cc3)c2-c2ccncn2)CC1`, the “activity change, negative = cytotoxic” value was -3.46%.

On to `C[C@H]1[C@H](O)O[C@@H]2O[C@@]3(C)CC[C@@H]4[C@H](C)CC[C@@H]1[C@@]24OO3`, for which the Potency is 1.87 µM (active).

In the case of `CS(=O)(=O)c1ccc(C2=C(c3ccccc3)C(=O)OC2)cc1`, the “activity change, negative = cytotoxic” value is 11.6%.

Consider `CN(C)CCOc1ccc(C(=C(CCCl)c2ccccc2)c2ccccc2)cc1`, for which the “activity change, negative = cytotoxic” value was -6.85%.

The values above are taken from PubChem BioAssay (NCATS).
